Only some compounds are listed: those with a hit (about 5.2% of all), similar ones and a draw of the others.
APOBEC3G inh = APOBEC3G DNA deaminase inhibitors, primary screen, biochemical, fluorescence, single-stranded DNA substrate, uHTS; DNA dC->dU-editing enzyme APOBEC-3G (Homo sapiens), Q9HC16; recombinant A3G, ssDNA deamination FAM/TAMRA fluorescence; inhibition, % at 20 µM; actives 0.28% (n = 330,000);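 active = inhibition of at least 40% at 20 µM, with no more than 30% in the related APOBEC3A deaminase screen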;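 note: plate controls were DMSO wells with A3G for no effect and wells lacking A3G enzyme for full effect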
A3A deaminase = APOBEC3A ssDNA deaminase inhibitors, primary screen, selectivity assay for APOBEC3G inhibitor project, biochemical, FAM/TAMRA oligo cleavage fluorescence | DNA dC->dU-editing enzyme APOBEC-3A (Homo sapiens), P31941 | recombinant A3A, FAM/TAMRA ssDNA deamination fluorescence | inhibition, % at 20 µM | actives 0.41% (n = 330,000);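 active = at least 40% inhibition at 20 µM here, with at most 30% in a related deaminase screen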;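 note: plate controls were A3A with DMSO for no effect and wells lacking A3A enzyme for full effect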
Target sequence (P31941 whole entry, looked up): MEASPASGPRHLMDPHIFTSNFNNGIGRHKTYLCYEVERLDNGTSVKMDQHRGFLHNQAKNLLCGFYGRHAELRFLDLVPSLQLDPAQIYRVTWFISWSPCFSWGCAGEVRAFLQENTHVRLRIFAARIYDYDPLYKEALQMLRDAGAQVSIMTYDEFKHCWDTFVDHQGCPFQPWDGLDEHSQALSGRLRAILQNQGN
Yeast superoxide = reduction of superoxide in aged yeast, primary screen, HTS; AID 2690, 2010; S. cerevisiae aged cells, superoxide DHE fluorescence; active compounds read low; superoxide response (% of plate mean), % at 10 µM; actives 0.18% (n = 330,000);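 active = superoxide response under a set limit, about three screen SD below normal, cut at about 65% in these data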;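 note: yeast aged for seven days with compound at 30 °C before DHE staining; 100% = average MFI of all compound-treated wells on the plate with controls excluded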
M18AAP inhibitor = PfM18AAP inhibitors, malaria aminopeptidase, primary screen, biochemical, QFRET, recombinant enzyme; M18 aspartyl aminopeptidase (Plasmodium falciparum 3D7); H-Glu-NHMec fluorogenic cleavage; inhibition, % at 7.35 µM; actives 1.2% (n = 290,000);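 active = inhibition above the campaign mean inhibition over all tested compounds plus 3 SD, cut at about 28% in these data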;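 note: 0% = plate median of test compound wells and 100% = 2 mM ZnCl2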
ALR inh = inhibitors of human ALR sulfhydryl oxidase, primary screen, biochemical, H2O2 detection, HRP-luminol luminescence, single point | FAD-linked sulfhydryl oxidase ALR (Homo sapiens), P55789 | purified ALR, DTT oxidation | inhibition, % (concentration not given with the values) | actives 3.8% (n = 290,000);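 active = mean replicate inhibition above about 79%, with every replicate also reaching it, limit read from the data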
Target sequence (P55789 whole entry, looked up): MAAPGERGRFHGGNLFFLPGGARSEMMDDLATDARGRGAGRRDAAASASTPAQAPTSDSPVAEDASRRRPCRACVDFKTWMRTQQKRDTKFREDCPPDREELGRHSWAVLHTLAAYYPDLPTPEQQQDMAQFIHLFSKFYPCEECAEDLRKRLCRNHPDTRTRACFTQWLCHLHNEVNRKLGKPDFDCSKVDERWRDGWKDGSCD
NRP1-CendR mod = modulators of CendR peptide binding to NRP-1, primary screen, biochemical, fluorescence polarization, uHTS | Neuropilin-1 (Homo sapiens), O14786 | FAM-RPARPAR peptide binding to NRP-1 | inhibition, % at 25 µM | actives 0.85% (n = 360,000);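 active = inhibition or corrected inhibition above about 18%, plus a signal ratio from 0.5 to 1.5, limit read from the data, passing the limit was not always enough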
A3A conf = APOBEC3A deaminase inhibitors, retest, confirmation, selectivity assay for APOBEC3G inhibitor project, biochemical, single concentration, fluorescence readout | actives 63% (n = 1,400) | shares compounds with A3A deaminase | inhibition, % at 20 µM | recombinant A3A, ssDNA deaminase UDG fluorescence assay;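 active = inhibition reaching a set limit, 80% of the first screen's cutoff, at 20 µM in any replicate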;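 note: plate controls were DMSO wells with A3A for no effect and wells lacking A3A enzyme for full effect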
UDG A3A counter = E. coli UDG inhibitors, confirmation, counter-screen for APOBEC3A inhibitor project, biochemical, single concentration, fluorescence, FAM/TAMRA oligo; shares compounds with A3A deaminase; UDG counterscreen, FAM/TAMRA uracil oligo fluorescence; inhibition, % at 20 µM; 1,000 tested, under 10 active; call rule not given here
Numbers without * were called inactive; / = not tested or not shown.

SMILES	APOBEC3G inh	A3A deaminase	Yeast superoxide	M18AAP inhibitor	ALR inh	NRP1-CendR mod	A3A conf	UDG A3A counter
COC(=O)c1ccc2c(c1)SC1=C(CCCC1=O)N2	-7	-3	94	14	34	-20	/	/
Cn1c(Cc2ccccc2)nnc1SCCC(=O)Nc1ccccc1	16	69*	90	5	/	-3	74*	-4
CC(C)=CCn1c2ccc(NC(=S)NC3CC3)cc2c(=O)n1C	/	/	/	/	/	-4	/	/
CCN(CC)CCn1c2c(c(SCC(=O)Nc3ccccc3Cl)nc1=O)CCCC2	-5	-1	85	/	-16	9	/	/
NCC12CC3CC(C1)CC(c1ccc(Br)cc1)(C3)C2	-12	-3	112	-10	-18	3	/	/
CCCCN(C(C)=O)c1c(CC)nc2ccc(C(=O)NCc3cccs3)cn12	/	/	/	/	/	-6	/	/
CC(=O)c1ccccc1NC(=O)CSCc1nc2sc(C)c(C)c2c(=O)[nH]1	0	0	/	/	/	-19	/	/
CN1CC[n+]2c(CN3C(=O)c4ccccc4C3=O)csc21	27	51*	104	-3	-7	4	79*	5
CN(C)c1cc[n+](CC(=O)Nc2ccc(OC(F)F)cc2)cc1	11	48*	99	5	10	8	65*	-3
CCOC(=O)C(C)Sc1nnc(Cc2cc(=O)[nH]c(=O)[nH]2)n1-c1ccc(OCC)cc1 (stereo not given)	-7	-2	104	-12	-32	-4	/	/
O=C(O)c1cc(Cl)c2c(c1)OCO2	8	43*	86	-8	/	-13	27	/
CCOC(=O)C1=C(C)Nc2sc(C(=O)c3ccc(F)cc3)c(N)c2C1c1ccc(C(=O)OC)cc1 (stereo not given)	-3	76*	107	13	13	-30	-10	-1
Cn1c(N)c(C(=O)COC(=O)COc2ccc(C#N)cc2)c(=O)n(C)c1=O	-8	92*	99	-5	-4	-6	3	5
CCCN(CC(=O)Nc1ccccc1C)C(=O)c1ccc(-c2ccccc2)cc1	-6	0	91	-1	17	7	/	/
CC(Oc1ccc(Br)cc1)C(=O)Nc1cc(Cl)ccc1N1CCN(C)CC1 (stereo not given)	9	58*	105	/	-8	-1	54*	-2
CCOC(=O)NNc1ccccc1	-5	0	78	0	-9	-1	/	/
CC(=O)Nc1ccc(S(=O)(=O)NCC(=O)NCCCc2ccccc2)cc1	0	1	95	-6	28	14	/	/
CCn1c(C)[n+](CCOC(C)=O)c2cc(Cl)c(Cl)cc21	22	63*	93	-2	/	1	78*	-4
COc1ccc(-c2ncc(CN3CCC(CO)(Cc4cccc(OC)c4)CC3)cn2)cc1	0	3	101	9	/	-12	/	/
C[n+]1ccccc1C1CCCC/C1=N\NC(N)=S (stereo not given)	14	84*	117	3	-4	4	55*	-1

Source: PubChem BioAssay (several laboratories)
